# Test results as given in PubChem BioAssay AID504537 (National Center for Advancing Translational Sciences (NCATS), 2011).
# Inconclusive results are not listed. The source made the active and inactive calls. How the calls were made is not given here.
# Target: Histone-lysine N-methyltransferase 2A (Homo sapiens) (UniProt Q03164)
# Test: Inhibitor SAR for Compounds Targeting the Menin-MLL Interaction in MLL Related Leukemias: Competition With Fluorescein Labeled MLL-derived Peptide
# Conditions: Menin-MLL fluorescein peptide fluorescence polarization competition
# Text: qHTS Assay for Inhibitors Targeting the Menin-MLL Interaction in MLL Related Leukemias NIH Chemical Genomics Center [NCGC] NIH Molecular Libraries Probe Centers Network [MLPCN] MLPCN Grant: MH084875-01A1 Assay Submitter (PI): Jolanta Grembecka, Tomasz Cierpicki, University of Virginia Translocations of the MLL (Mixed Lineage Leukemia) gene are frequently found in human leukemias affecting both children and adults. Fusion of MLL to one of more than 60 genes results in generation of oncogenic proteins upregulating Hox genes, which are vital to blood cell development. Patients harboring fusion of the MLL gene suffer from aggressive leukemias and respond poorly to available therapies. All of the oncogenic fusion proteins have a preserved N-terminal fragment of MLL that has been identified to interact with menin. It has been recently discovered that association with menin is critical to the leukemogenic activity of the MLL fusion oncoproteins. Selective targeting of the menin-MLL interaction could provide an attractive therapeutic approach to develop novel drugs for MLL-related leukemias. Small molecules blocking the menin-MLL interaction should reverse the oncogenic potential of MLL fusion proteins. We have developed and optimized a fluorescence polarization-based assay for the identification of Menin-MLL inhibitors. The assay was run employing two different MLL-derived peptides. The present assay uses a 12 amino acid peptide labeled with fluorescein at its N-terminus. This peptide consists of the menin high affinity binding motif from MLL and is potently bound by menin. Another peptide with a mutated sequence, labeled with Texas Red, was used in parallel as a less stringent screen for inhibitors. The present assay was run to characterize initial structure activity relationships.
# The Menin protein, the MLL-wild type (w.t.) derived peptide (N-terminal 12 amino acids), the MLL-derived peptide labeled with Texas Red and the MLL-w.t. peptide labeled with Fluorescein were kindly supplied by laboratory of Dr. Jolanta Grembecka, University of Virginia. All protein and peptide solutions were stored in single use aliquots at -80C. The Eu3+ Cyrptate-conjugated mouse monoclonal antibody anti-6 Histidine (Eu3+-AB) and the Streptavidin-XL665 conjugate (XL665) were purchased from Cisbio International (Bedford, MA). All antibody and XL665 conjugate solution stocks were stored in single use aliquots at -20C. The Buffer components for all assays were purchased from Sigma-Aldrich (St. Louis, MO) and Invitrogen (Carlsbad, CA). FP Assay Reagents: 1. FP reaction buffer: 50 mM Tris-HCl pH 7.5, 50 mM NaCl, 1mM DTT. Before use, 0.05% BSA is added. 2. Menin protein, MLL-w.t. labeled with fluorescein, MLL-mutant peptide labeled with texas red. Stored in singe use aliquots at -80C. 3. MLL-w.t. unlabeled peptide as positive control: 10 uM final in FP buffer. FP Assay Procedure: 1. Prepare Menin at 200 nM, MLL-w.t.-fluorescein at 25 nM, and MLL-mutant-texas red at 50 nM mixture in FP buffer. 2. Prepare Menin at 200 nM, MLL-w.t.-fluorescein at 25 nM, MLL-mutant-texas red at 50 nM, and 10 uM MLL-w.t. unlabeled mixture in FP buffer. 3. Prepare MLL-w.t.-fluorescein at 25 nM and MLL-mutant-texas red at 50 nM mixture in FP buffer. 3. Dispense 4 ul per well of reagent in step 1 in columns 2, 4 - 48 in a black 1536 well plate, dispense 4 ul per well of reagents from steps 2 and 3 in columns 1 and 3 respectively. Incubate plate at ambient for 15 minutes. 4. Transfer 23 nl per well of compound to plate and incubate at ambient for 1 hr. 5. Read fluorescence polarization for each label using the PerkinElmer Envision. Envision protocol for fluorescein: FITC FP Dual Enh Mirror, Excitation filter 480, Emission filter (1) P-pol 535, Emission filter (2) S-pol 535 Envision protocol for texas red: FP Dual Enh Mirror, Excitation filter 555, Emission filter (1) P-pol 632, Emission filter (2) S-pol 632
# Histone-lysine N-methyltransferase 2A (Homo sapiens), sequence (Q03164 whole entry, looked up): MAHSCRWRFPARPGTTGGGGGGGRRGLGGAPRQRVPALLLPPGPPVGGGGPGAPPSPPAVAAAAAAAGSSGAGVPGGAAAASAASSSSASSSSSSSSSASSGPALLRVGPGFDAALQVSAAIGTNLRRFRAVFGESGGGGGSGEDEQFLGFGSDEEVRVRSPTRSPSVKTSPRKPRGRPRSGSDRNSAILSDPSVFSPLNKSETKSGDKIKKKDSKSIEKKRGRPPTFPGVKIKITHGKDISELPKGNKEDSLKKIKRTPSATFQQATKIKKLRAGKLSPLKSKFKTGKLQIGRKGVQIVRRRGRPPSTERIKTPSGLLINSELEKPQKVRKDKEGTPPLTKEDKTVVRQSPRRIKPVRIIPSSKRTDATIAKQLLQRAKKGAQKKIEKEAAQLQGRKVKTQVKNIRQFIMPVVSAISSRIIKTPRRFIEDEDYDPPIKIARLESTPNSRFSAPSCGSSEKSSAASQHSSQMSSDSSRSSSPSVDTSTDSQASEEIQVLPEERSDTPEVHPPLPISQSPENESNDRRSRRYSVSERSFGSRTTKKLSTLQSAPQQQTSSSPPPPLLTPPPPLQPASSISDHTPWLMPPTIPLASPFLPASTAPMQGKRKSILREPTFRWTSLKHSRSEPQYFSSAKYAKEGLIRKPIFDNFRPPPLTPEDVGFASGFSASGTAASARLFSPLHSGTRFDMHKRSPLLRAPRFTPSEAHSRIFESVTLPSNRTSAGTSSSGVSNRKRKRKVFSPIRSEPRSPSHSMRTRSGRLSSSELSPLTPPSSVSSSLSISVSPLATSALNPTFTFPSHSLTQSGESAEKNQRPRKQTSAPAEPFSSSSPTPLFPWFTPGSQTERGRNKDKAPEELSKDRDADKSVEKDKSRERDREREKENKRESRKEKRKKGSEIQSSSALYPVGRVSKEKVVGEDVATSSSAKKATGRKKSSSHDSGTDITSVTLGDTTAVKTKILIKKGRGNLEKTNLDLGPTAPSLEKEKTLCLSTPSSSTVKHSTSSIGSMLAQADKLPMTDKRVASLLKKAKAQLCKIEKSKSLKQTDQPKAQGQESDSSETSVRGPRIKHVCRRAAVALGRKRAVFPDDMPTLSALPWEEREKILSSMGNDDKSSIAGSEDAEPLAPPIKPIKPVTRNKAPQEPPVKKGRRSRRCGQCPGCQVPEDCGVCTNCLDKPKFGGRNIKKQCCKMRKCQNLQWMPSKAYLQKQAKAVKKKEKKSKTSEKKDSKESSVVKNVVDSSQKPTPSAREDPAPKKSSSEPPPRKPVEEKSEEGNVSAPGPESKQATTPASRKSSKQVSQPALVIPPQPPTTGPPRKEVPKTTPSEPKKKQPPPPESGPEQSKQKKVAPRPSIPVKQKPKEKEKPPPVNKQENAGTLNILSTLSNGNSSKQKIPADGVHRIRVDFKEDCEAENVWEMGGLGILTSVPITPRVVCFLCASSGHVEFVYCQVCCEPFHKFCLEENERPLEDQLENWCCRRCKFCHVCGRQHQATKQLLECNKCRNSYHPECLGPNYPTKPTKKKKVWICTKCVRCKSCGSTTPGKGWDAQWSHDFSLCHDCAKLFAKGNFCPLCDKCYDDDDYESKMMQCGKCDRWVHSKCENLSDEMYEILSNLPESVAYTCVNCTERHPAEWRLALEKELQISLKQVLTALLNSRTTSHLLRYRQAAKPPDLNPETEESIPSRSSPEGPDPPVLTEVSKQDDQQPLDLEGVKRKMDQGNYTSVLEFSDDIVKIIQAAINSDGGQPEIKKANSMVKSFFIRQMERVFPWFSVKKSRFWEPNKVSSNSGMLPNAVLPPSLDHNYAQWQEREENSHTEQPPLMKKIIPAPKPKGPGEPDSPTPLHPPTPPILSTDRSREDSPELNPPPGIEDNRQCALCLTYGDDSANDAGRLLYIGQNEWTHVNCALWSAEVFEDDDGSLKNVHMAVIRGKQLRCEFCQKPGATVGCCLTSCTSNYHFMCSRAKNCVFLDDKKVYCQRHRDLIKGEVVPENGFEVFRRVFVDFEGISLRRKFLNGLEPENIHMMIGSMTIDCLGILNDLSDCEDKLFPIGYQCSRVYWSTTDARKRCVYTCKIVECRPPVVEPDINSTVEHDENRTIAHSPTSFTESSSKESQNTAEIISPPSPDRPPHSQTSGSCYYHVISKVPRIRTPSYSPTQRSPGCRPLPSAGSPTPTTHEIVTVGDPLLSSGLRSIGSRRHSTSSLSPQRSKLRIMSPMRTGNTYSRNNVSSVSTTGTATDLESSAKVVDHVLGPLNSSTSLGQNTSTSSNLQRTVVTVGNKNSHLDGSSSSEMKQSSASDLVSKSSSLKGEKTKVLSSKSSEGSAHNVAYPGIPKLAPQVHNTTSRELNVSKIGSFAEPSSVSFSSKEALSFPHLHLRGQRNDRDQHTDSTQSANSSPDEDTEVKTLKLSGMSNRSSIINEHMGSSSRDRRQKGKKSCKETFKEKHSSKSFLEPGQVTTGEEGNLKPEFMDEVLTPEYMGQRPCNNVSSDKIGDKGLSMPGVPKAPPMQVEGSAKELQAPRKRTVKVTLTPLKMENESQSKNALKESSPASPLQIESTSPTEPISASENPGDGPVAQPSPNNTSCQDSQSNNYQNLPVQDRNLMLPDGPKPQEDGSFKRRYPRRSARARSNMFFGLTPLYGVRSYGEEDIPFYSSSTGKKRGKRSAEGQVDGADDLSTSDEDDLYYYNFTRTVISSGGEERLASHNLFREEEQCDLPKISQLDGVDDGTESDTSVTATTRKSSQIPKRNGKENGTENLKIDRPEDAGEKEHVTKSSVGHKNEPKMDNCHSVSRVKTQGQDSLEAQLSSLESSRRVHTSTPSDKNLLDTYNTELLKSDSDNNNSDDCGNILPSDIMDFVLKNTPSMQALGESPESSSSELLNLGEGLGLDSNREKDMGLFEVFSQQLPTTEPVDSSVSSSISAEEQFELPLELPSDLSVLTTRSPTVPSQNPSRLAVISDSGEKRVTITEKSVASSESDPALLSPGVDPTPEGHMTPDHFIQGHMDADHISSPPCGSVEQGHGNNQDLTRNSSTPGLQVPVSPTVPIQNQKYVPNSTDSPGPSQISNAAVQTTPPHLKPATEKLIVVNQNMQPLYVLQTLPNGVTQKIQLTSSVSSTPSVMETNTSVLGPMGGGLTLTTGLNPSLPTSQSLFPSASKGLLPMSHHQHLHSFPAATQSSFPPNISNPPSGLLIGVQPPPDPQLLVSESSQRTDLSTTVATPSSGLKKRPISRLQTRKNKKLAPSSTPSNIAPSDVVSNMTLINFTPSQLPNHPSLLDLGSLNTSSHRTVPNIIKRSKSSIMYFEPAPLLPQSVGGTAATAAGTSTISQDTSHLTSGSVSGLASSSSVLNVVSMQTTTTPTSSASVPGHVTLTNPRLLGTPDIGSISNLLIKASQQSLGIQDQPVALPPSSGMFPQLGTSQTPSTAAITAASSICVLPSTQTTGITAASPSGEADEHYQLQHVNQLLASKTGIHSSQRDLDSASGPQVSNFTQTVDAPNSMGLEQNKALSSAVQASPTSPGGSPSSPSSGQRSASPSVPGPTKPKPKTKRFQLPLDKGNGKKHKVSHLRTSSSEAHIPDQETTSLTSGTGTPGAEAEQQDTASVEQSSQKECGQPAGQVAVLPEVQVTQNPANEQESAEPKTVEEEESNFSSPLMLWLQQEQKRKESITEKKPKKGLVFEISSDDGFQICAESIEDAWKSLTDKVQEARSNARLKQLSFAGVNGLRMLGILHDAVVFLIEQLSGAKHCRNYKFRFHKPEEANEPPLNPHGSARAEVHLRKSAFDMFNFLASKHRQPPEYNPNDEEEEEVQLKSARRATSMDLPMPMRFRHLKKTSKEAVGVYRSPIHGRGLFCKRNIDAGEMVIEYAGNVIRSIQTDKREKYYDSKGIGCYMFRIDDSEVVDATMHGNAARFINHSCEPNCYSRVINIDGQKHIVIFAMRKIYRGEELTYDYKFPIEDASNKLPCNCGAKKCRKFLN
Structure (SMILES),outcome,Potency
O=C(O)c1ccc(OCCCN2CCC(C(O)(c3ccccc3)c3ccccc3)CC2)cc1,"inactive; no saturation, 34% inh. at 1mm",
CC(C)(C(=O)O)c1ccc(C(O)CCCN2CCC(C(O)(c3ccccc3)c3ccccc3)CC2)cc1 (centres undefined),inactive; no activity up to 2 mm,
N#Cc1ccc(OCCCN2CCC(C(O)(c3ccccc3)C(F)(F)F)CC2)cc1 (centres undefined),,31 µM (active)
FC(F)(F)Oc1ccc(OCCCN2CCC(C(c3ccccc3)c3ccccc3)CC2)cc1,"inactive; no saturation, 12%inh at 2mm",
Nc1ccc(OCCCN2CCC(C(O)(c3ccccc3)c3ccccc3)CC2)cc1,,60.5 µM (active)
OC(c1ccccc1)(c1ccccc1)C1CCN(CCCOc2ccc(-c3nn[nH]n3)cc2)CC1,"inactive; interference with assay at higher dose, inactive up to 100 um",
[N-]=[N+]=Nc1ccc(OCCCN2CCC(C(O)(c3ccccc3)c3ccccc3)CC2)cc1,,58 µM (active)
FC(F)(F)c1ccc(OCCCN2CCC(C(c3ccccc3)c3ccccc3)CC2)cc1,"inactive; no saturation, 36% inh at 2mm",
N#Cc1ccc(COCCN2CCC(C(O)(c3ccccc3)c3ccccc3)CC2)cc1,"inactive; no saturation, 50% inh at 1mm",
OC(c1ccccc1)(c1ccccc1)C1CCN(CCCOc2ccc(C(F)(F)F)cc2)CC1,,52 µM (active)
FC(F)(F)Oc1ccc(OCCCN2CCC(=C(c3ccccc3)c3ccccc3)CC2)cc1,"inactive; no saturation, 12%inh at 2mm",
c1ccc(OCCCN2CCC(=C(c3ccccc3)c3ccccc3)CC2)cc1,"inactive; no saturation, 42% inh at 2mm",
NCc1ccc(OCCCN2CCC(C(O)(c3ccccc3)c3ccccc3)CC2)cc1,,7.6 µM (active)
CC(C)c1ccc(OCCCN2CCC(=C(c3ccccc3)c3ccccc3)CC2)cc1,"inactive; no saturation, 15% inh at 1mm",
Cc1ccc(OCCCN2CCC(=C(c3ccccc3)c3ccccc3)CC2)cc1,"inactive; no saturation, 25% inh at 2mm",
OC(c1ccccc1)(c1ccccc1)C1CCN(CCCOc2ccc(-n3ccnn3)cc2)CC1,,29 µM (active)
FC(F)(F)c1ccc(OCCCN2CCC(=C(c3ccccc3)c3ccccc3)CC2)cc1,"inactive; no saturation, 25% inh at 2mm",
N#Cc1ccc(OCCCN2CCC(C(O)(c3ccccc3)c3ccccc3)CC2)cc1F,,26.5 µM (active)
COc1ccccc1C(=O)Nc1ccnn1C1CCN(CC2CCCCC2)CC1,,42 µM (active)
